Test results: PubChem BioAssay AID2677 (National Center for Advancing Translational Sciences (NCATS), 2010)
Some of the results follow. Results filed as inconclusive are left out. Active and inactive are the calls of the source. Calls come from the whole dose curve; as a rule, active = well fitted inhibition curve with a large enough effect; inconclusive = small, poorly fitted or top-dose-only effect; inactive = no such curve, though single readings can be large or run the other way.

target: Lysine-specific demethylase 4E (Homo sapiens) (UniProt B2RXH2); test: Confirmation qHTS Assay for Inhibitors of Human Jumonji Domain Containing 2E (JMJD2E); details: Recombinant JMJD2E, FDH-coupled NADH fluorescence (FDH is formaldehyde dehydrogenase)
From the text: The fine interplay among methylation states of several lysine residues on the tails of histone proteins is a major determinant of the transcriptional state of the associated DNA coding regions and is commonly referred to as the histone code. Histone lysine demethylases catalyze the removal of methyl groups from methylated lysine sidechains on histones H3 and H4, thus antagonizing the reactions catalyzed by histone lysine methyltransferases. […] In search for novel inhibitors of JMJD2E demethylase, a member of the largest set of histone demethylases belonging to the Fe(II) and 2-oxoglutarate oxygenase (2OG) superfamily, we performed a quantitative high-throughput screen (Inglese 2006) by using an assay which utilizes a trimethylated peptide substrate corresponding to a fragment of histone H3 (sequence ARKme3STGGK) with detection of the formaldehyde co-product in real time by a formaldehyde dehydrogenase (FDH) coupled reaction. FDH catalyzes oxidation of formaldehyde to formic acid with the concomitant reduction of the non-fluorescent beta-nicotinamide adenine dinucleotide hydrate (NAD+) cofactor to the fluorescent NADH co-product. References: Inglese, J., Auld, D., Jadhav, A., Johnson, R., Simeonov, A., Yasgar, A., Zheng, W. and Austin, C. Proc Natl Acad Sci USA 2006, 103, 11473-11478. N. R. Rose, S. S. Ng, J. Mecinovic, B. M. Lienard, S. H. Bello, Z. Sun, M. A. McDonough, U. Oppermann and C. J. Schofield, J Med Chem, 2008, 51, 7053-7056. Sakurai, M., Rose, N., Schultz, L., Quinn, A., Jadhav, A., Ng, S., Oppermann, U., Schofield, C.J. and Simeonov, A. Mol BioSystems 2009, in press. S. Michael, D. Auld, C. Klumpp, A. Jadhav, W. Zheng, N. Thorne, C. Austin, J. Inglese and A. Simeonov, Assay Drug Dev Technol, 2008, 6, 637-657. Assay Provider: Structural Genomics Consortium [SGC] Screening Center PI: Austin, C.P. Screening Center: NIH Chemical Genomics Center [NCGC]
Reagents and Controls: Ferrous ammonium sulfate, (+)-sodium L-ascorbate, beta-nicotinamide adenine dinucleotide hydrate (NAD+), Tween-20, formaldehyde dehydrogenase from P. putida (FDH), and disodium 2-oxoglutarate were from Sigma (St. Louis, MO). Black solid-bottom 384-well or 1,536-well assay plates were from Greiner Bio-One (Monroe, NC). Enzyme was supplied by Prof. Udo Oppermann, SGC-Oxford. […] The trimethylated histone peptide substrate ARK(me3)STGGK was synthesized and HPLC-purified by the Tufts University Core Facility (Boston, MA). Substrate solution (Sakurai 2009) contained 50 uM ARK(me3)STGGK, 0.00025 U/uL FDH, 50 uM 2-oxoglutarate, 250 uM NAD+, 1 mM ascorbate, and 10 uM ferrous ammonium sulfate. Controls and plate map: Buffer (150 mM HEPES pH 7.5 containing 0.01% Tween-20) in columns 3 and 4 as negative control (no enzyme) and 100 nM JMJD2E final concentration in columns 1,2, and 5-48. Assay Steps: Enzyme and buffer solutions (3 uL) were dispensed into a 1,536-well Greiner black solid-bottom assay plate. The library compounds (23 nL) were transferred using a Kalypsys pintool equipped with 1,536-pin array. The plate was incubated at room temperature (15 min), and then a 1 uL aliquot of substrate solution was added to initiate the reaction. The plate was transferred to ViewLux imager where an initial reading using standard UV optics (Ex 340 nm, Em 450 nm) was obtained. The plate was then removed from the reader, incubated for 30 minutes at room temperature, and returned to the reader for a second fluorescence reading. A fully automated robotic screening system (Kalypsys Inc, San diego, CA) was used to perform the above steps as described previously (Michael 2008). Compound plates containing DMSO as a vehicle-only control were included at regular interval throughout the screen to monitor any systematic trend in the assay signal associated with reagent dispenser variation or decreases in enzyme specific activity. For activity calculations, percent values were computed as the difference in fluorescence intensity between last and first time points. […]

Sequence of Lysine-specific demethylase 4E (Homo sapiens) (B2RXH2 1-337 limits assumed): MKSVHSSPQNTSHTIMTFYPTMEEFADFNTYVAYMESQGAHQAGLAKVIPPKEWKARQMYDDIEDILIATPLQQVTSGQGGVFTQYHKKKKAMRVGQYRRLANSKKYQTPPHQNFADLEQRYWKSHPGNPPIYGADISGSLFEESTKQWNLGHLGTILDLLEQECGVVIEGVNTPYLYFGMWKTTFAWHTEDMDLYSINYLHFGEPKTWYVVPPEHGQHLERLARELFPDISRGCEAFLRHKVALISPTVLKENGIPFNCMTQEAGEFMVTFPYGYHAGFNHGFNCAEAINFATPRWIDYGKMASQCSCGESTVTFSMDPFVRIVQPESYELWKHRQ

Potency, active:
Cc1ccc(N2C(=O)CC(Sc3ncn[nH]3)C2=O)cc1 (stereo unspecified) 5.01 µM, O=C1CC(Sc2ncn[nH]2)C(=O)N1c1ccccc1 (stereo unspecified) 7.08 µM, Oc1ccc(/C=C/c2c(F)cccc2F)c2cccnc12 9.13 µM, Oc1c(CN2CCCC2)cc(COCc2ccccc2)c2cccnc12 5.01 µM, Oc1cccc2cc(-c3ccncc3)cnc12 18.2 µM, Nc1ccc(Nc2cc(O)c3ncccc3c2)cc1 28.2 µM
